Bioassay records (PubChem BioAssay)
This excerpt belongs to a sample that is enriched for hits.
AMA1 RON2 block = qHTS for Inhibitors of AMA1-RON; Towards Development of Antimalarial Drug Lead: Primary Screen. AlphaScreen AMA1-biotinylated RON2 peptide binding. Potency, µM (doses to about 58.2 µM), for inactives: top-dose activity change, negative = inhibition, actives largely listed as inhibitors. actives 0.2% (n = 360,000). AID 720542, 2013; active = well fitted inhibition curve with a large enough effect; inconclusive = small, poorly fitted or top-dose-only effect; inactive = no such curve, though single readings can be large or run the other way;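 note: potency is the fitted concentration of half-maximal effect; 0% = vehicle wells and -100% = peptide control; nearly all actives have a fitted effect of over 45% in size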
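AMA1 (3D7) with his tag at 25 nM final met compounds first, then biotinylated RON2 peptide at 25 nM; detection used donor plus acceptor beads, 10 µg/mL apiece, read by AlphaScreen after 30 min at room temperature.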
Shiga toxin inh = A qHTS for Small Molecule Inhibitors of Shiga Toxin; Vero cells, Shiga toxin protein synthesis inhibition reporter; inhibition, % at 38.7 µM; actives 9.2% (n = 290,000); in the data active = inhibition mostly above about 28%, no sharp cut-off; inactive = mostly below about 43%; note: 0% is about no effect
MARV entry inh = qHTS for inhibitors of binding or entry into cells for Marburg Virus; Marburg virus pseudotyped entry inhibition, cell reporter; Potency, µM (series often up to 37.8 µM), for the others: at the highest dose activity change, negative = inhibition, usual class: inhibitors; actives 1.8% (n = 300,000); AID 540276, 2011; calls by dose curve; tested in HEK293 cells; note: potency is the fitted concentration of half-maximal effect; % is set by controls: 0 for no effect and ±100 for the full control effect
Cycloheximide cs = Cycloheximide Counterscreen for Small Molecule Inhibitors of Shiga Toxin | actives 12% (n = 300,000) | AID 2314, 2010 | cell reporter, cycloheximide protein synthesis inhibition counterscreen | max response, %; in the data active = max response mostly above about 13%, no sharp cut-off; inactive = mostly below about 14%; note: read at 38.3 µM for the half of the compounds with a filed dose; 0% is about no effect
LASV entry inh = qHTS for Inhibitors of binding or entry into cells for Lassa Virus | actives 1.2% (n = 300,000) | Potency, µM (highest dose often 37.9 µM), inactives show at the top dose activity change, negative = inhibition, most hits filed as inhibitors | Lassa virus pseudotype entry inhibition, cell reporter; calls by dose curve; tested in HEK293 cells; note: potency is the fitted concentration of half-maximal effect; % is set by controls: 0 for no effect and ±100 for the full control effect; nearly all actives have a fitted effect of over 50% in size
Starred values were filed as active, the others as inactive; i = inactive; ? = inconclusive; · = not tested or not shown; + = active, no number; [ ] = dose if it differs, or a comment.

SMILES	AMA1 RON2 block	Shiga toxin inh	MARV entry inh	Cycloheximide cs	LASV entry inh
CSc1ccccc1NC(=O)C(C)N(C)CC(=O)N1CCN(Cc2ccccc2)CC1 (stereo not given)	15%	·	?	·	-2%
CCC(C)NC(=O)Nc1ccc(C)cc1C (stereo not given)	0%	-2	·	6	·
O=C(c1cnn(C(=O)COc2ccccc2F)c1)c1cc(F)ccc1O	47%	25	2%[46.1 µM]	-2	1%[46.1 µM]
O=C(Nc1ccccn1)c1cc2ccccc2o1	6%	-7	?	-2	4.6µM*
O=C(COc1ccc(Cl)cc1Cl)N/N=C/CCc1ccccc1	43%	-14	19%	-2	0%
CC[C@@]1(O)C(=O)OCc2c1cc1n(c2=O)Cc2cc3ccccc3nc2-1	·	4	0.025µM*	-4	?
CCCn1nnc(NC(=O)c2ccc(-c3ccccc3)cc2)n1	3%	100*	-9%	21*	-1%
c1ccc(-n2cnc3cc(NCc4ccncc4)ccc32)cc1	-5%	91*	-14%	27*	?
c1ccn2cc(CSC3=NCCS3)nc2c1	-12%	121*	?	29*	?
CCN(Cc1ccccc1)S(=O)(=O)c1ccc(C(=O)N(CCCN(C)C)c2nc3cc(C)cc(C)c3s2)cc1	?	·	10µM*	·	?
O=C(Nc1ccccn1)C1COc2ccccc2O1 (stereo not given)	12%	64*	9%	32*	15%
O=C(Nc1ccc2c(c1)OCCO2)NC1(C(F)(F)F)Oc2ccccc2O1	-4%	89*	·	92*	·
Cc1ccc(NC(=O)Nc2ccc(Cl)cc2)c(Br)c1	-4%	+	?	28*	14%
O=C(CCOc1ccccc1)Nc1ccc([N+](=O)[O-])cc1	?	37*	13%[46.1 µM]	23	0%[46.1 µM]
CCOC(=O)c1ccccc1NC(=O)COC(=O)C1CCN(S(=O)(=O)c2ccccc2C(=O)OC)CC1	-10%	·	15%	·	-12%
CCc1cc2c3c(c(=O)oc2cc1OCC(=O)OC)CCCC3	-4%	-8	·	-2	·
CC(C)C1N(C(N)=S)N=CC1(C)C (stereo not given)	4%	9	8%	9	-19%
COC(=O)c1ccc(NC(=O)CCN2CCCCC2)cc1	-18%	24	-2%	2	22%
CC1Cc2ccccc2N1C(=O)CSc1nccc(=O)[nH]1 (stereo not given)	-2%	39	-9%[46.1 µM]	-5	-13%
O=C(Nc1ccc(Br)cc1F)N1CCC2(CC1)Oc1ccccc1C(=O)N2Cc1ccccc1F	·	·	0%[46.1 µM]	·	·
Cc1csc(=O)n1CC(=O)OCC(=O)NNC(=O)c1ccc(Cl)cc1	58%	·	·	·	·
c1ccc(Nc2nc3ccccc3o2)cc1	3%	119*	-25%	33*	45%[14.3 µM]
CCN1CCc2nc(NC(=O)Cc3ccc4c(c3)OCCO4)sc2C1	-14%	17	?	8	-6%
CCC(=O)N1CCc2cc(Br)cc(S(=O)(=O)N3CCCC(C(=O)NCc4ccccc4)C3)c21 (stereo not given)	·	·	6%[46.1 µM]	·	-8%[46.1 µM]
COc1ccc(/C=N/n2c(SC)nnc(C(C)(C)C)c2=O)c(OC)c1	-3%	56	-6%	-1	6.3µM*
SMILES	AMA1 RON2 block	Shiga toxin inh	MARV entry inh	Cycloheximide cs	LASV entry inh
COCCNCCOc1ccc(C)cc1[N+](=O)[O-]	1%	-3	-13%[46.1 µM]	23	0%[46.1 µM]
CC(C)(C)Cc1nc(-c2ccccn2)no1	-1%	76*	34%	34*	-9%
Cc1ccc(Nc2nc(-c3sc(N)nc3C)cs2)cc1	66%	46*	·	40*	·
CCCOc1ccccc1/C=N/Nc1ccnc(=O)[nH]1	9%	3	3%	6	-20%
O=C(Cc1ccccc1)NNC(=O)Nc1ccc(Cl)c(Cl)c1	71%	-12	?	-2	?
C/C(=N/Nc1nc(C)c(C)s1)c1cccc([N+](=O)[O-])c1	80%	30*	·	30*	·
COCc1ccc(O)c2ncccc12	25µM*	-8	?	26*	?
COc1ccc(C2CC(=O)c3cc(OC)ccc3O2)cc1 (stereo not given)	-4%	·	21%[46.1 µM]	·	0%[46.1 µM]
COC(=O)Cc1ccc(NC(=O)c2ccccc2Br)cc1	4%	50	?	15*	-10%
CCOc1nc(SCCOc2ccc(C)cc2)nc(N(C)C)n1	35%	14	-3%	-2	-6%
O=C(C1=C(O)C(=O)N(CCN2CCOCC2)C1c1ccccc1)c1cccs1 (stereo not given)	53%	·	15%	·	-4%
O=C1CC(c2ccccc2Cl)=NN(c2ncnc3ccccc23)C1=O	14%	94*	-14%	41*	-4%
Cc1cc(/C=C(\C#N)C(=O)Nc2ccccc2)c(C)n1-c1ccc2c(c1)OCO2	-2%	44*	?	41*	?
Cc1ccc(NC(=O)N2CCC(CN3CCCCCC3)CC2)c(Cl)c1	·	·	·	·	-1%[46.1 µM]
Cc1cccc(NC(=S)N/N=C(\c2ccccc2)C(C)C)c1	39%	55*	-19%[46.1 µM]	26*	?
C=CCN1c2ccccc2[C@]23CCC(=O)N(CCOC)C2=NC(C(=O)OC)=C(C(=O)OC)[C@H]13	·	·	13%[14.2 µM]	·	?
Cc1cc(/C=C(/C#N)C(=O)Nc2ccccc2)c(C)n1-c1cccnc1	-3%	51	-12%	43*	?
COc1ccc(CCC(=O)OCC(=O)NC(=O)c2ccc(Cl)cc2)cc1	1%	·	28%	·	4%
NC(=O)c1nsc(C(=O)N(c2ccc(Cl)cc2)C(C(=O)NCC2CCCO2)c2cccs2)c1N (stereo not given)	-9%	21	?	-1	?
Nc1nc(-c2ccc(Oc3ccccc3)cc2)cs1	10%	53*	·	39*	·
CCN1CCN(Cc2c(O)ccc3c2O/C(=C\C=C\c2ccccc2OC)C3=O)CC1	-11%[11.6 µM]	97*	?	57*	-6%
Nc1c(C(=O)c2ccc(Br)cc2)oc2ccccc12	10%[11.6 µM]	45*	0%	30*	11%
CCCCc1nc2cc(C(=O)N3CCCCC3C(=O)OC)ccc2o1 (stereo not given)	-7%	57*	·	39*	·
COc1cccc(OCc2cc(C(=O)N3CCN(c4ccccc4OC)CC3)no2)c1	0%	70*	·	29*	·
O=S1(=O)C=C(Sc2nc3cc(Cl)ccc3o2)c2ccccc21	11%	40	7.9µM*	18*	?
SMILES	AMA1 RON2 block	Shiga toxin inh	MARV entry inh	Cycloheximide cs	LASV entry inh
O=C(CN1C(=O)c2ccccc2S1(=O)=O)c1ccc(OC(F)F)cc1	0%	-15	1.3µM*	-5	0.89µM*
CN(C)CCCOc1ccc(C(C)(C)c2ccccc2)cc1	-9%	-6	13µM*	-2	?
CC(=O)c1sc(NC(=O)c2ccc3c(c2)OCO3)nc1C	-6%	82*	?	43*	?
CC(C)(C)c1ccc(C(=O)c2c[nH]c(C(=O)NCCCn3ccnc3)c2)cc1	6%	2	-6%	0	-2%
O=C(NN1C(=O)C2C(C1=O)C1C=CC2C12CC2)c1cccc(Cl)c1 (stereo not given)	6%	19	0%[46.1 µM]	-2	-12%[46.1 µM]
Cc1cc(C)n2c(SCc3ccc(Br)cc3)nnc2n1	4%	35	·	11*	·
CC[C@H](C)[C@H](NC(=O)[C@H](CO)NC(=O)[C@H](CC(C)C)NC(=O)[C@@H]1CCCN1C(=O)[C@@H]1CCCN1C(=O)[C@H](CC(=O)O)NC(=O)[C@@H](N)CC(=O)O)C(=O)N[C@@H](CC(=O)O)C(=O)N[C@@H](CC(C)C)C(=O)N[C@H](C(=O)N[C@@H](Cc1ccccc1)C(=O)N[C@@H](Cc1cnc[nH]1)C(=O)N[C@@H](CC(C)C)C(=O)N[C@@H](CC(C)C)C(=O)N[C@@H](CCCNC(=N)N)C(=O)N[C@H](C(=O)N[C@@H](CC(C)C)C(=O)N[C@@H](CC(C)C)C(=O)N[C@@H](CCC(=O)O)C(=O)N[C@@H](CC(C)C)C(=O)N[C@@H](C)C(=O)N[C@@H](CCCNC(=N)N)C(=O)N[C@H](C(=O)N[C@@H](CCC(N)=O)C(=O)N[C@@H](CO)C(=O)N[C@@H](CCC(N)=O)C(=O)N[C@@H](CCCNC(=N)N)C(=O)N[C@@H](CCC(=O)O)C(=O)N[C@@H](CCCNC(=N)N)C(=O)N[C@@H](C)C(=O)N[C@@H](CCC(=O)O)C(=O)N[C@@H](CCC(N)=O)C(=O)N[C@@H](CC(N)=O)C(=O)N[C@@H](CCCNC(=N)N)C(=O)N[C@H](C(=O)N[C@H](C(=O)N[C@@H](Cc1ccccc1)C(=O)N[C@@H](CC(=O)O)C(=O)N[C@@H](CO)C(=O)N[C@H](C(N)=O)C(C)C)[C@@H](C)CC)[C@@H](C)CC)[C@@H](C)O)[C@@H](C)O)[C@@H](C)O	·	-7	·	13	·
